“And” between values parts separate entries of the source, which are not always exact repeats. Identical values can stand only once. Inconclusive results are not listed. A call without a number means that no potency is given here. The source made the active and inactive calls. Calls follow the shape of the dose curve; as a rule, active = well fitted curve in the direction sought with a large enough effect in the repeat runs; inconclusive = weak or mixed curves; inactive = no such curve, though single readings can be large; an effect the other way counts as inactive or inconclusive.
Potency is read from the fitted curve at half-maximal effect.

The first test can be described thus: qHTS assay to identify small molecule antagonists of the glucocorticoid receptor (GR) signaling pathway - cell viability counter screen (AID 720693). Also: nearly all actives have a fitted effect of over 55% in size. To be noted: GR-bla HeLa viability, CellTiter-Glo luminescence, 18 h, with 5 nM dexamethasone present; series mostly up to 58.5 µM.
With `Cc1cc(C(F)(C(F)(F)F)C(F)(F)F)ccc1NC(=O)c1cccc(I)c1C(=O)NC(C)(C)CS(C)(=O)=O`, the Potency result was “inactive”.

Take `Nc1ccccc1C(=O)Oc1ccc2ccccc2c1`: the Potency entry is “inactive”.

Regarding `Nc1ccc(Cc2ccc(N)c(Cl)c2)cc1Cl`, the Potency is 53.1 µM (active).

As for `C[C@]12CC[C@@H]3c4ccc(OC(=O)N(CCCl)CCCl)cc4CC[C@H]3[C@@H]1CC[C@@H]2O`, the Potency entry was “inactive”.

Consider `O=[N+]([O-])c1c2ccccc2cc2ccccc12`, for which the Potency entry was “inactive”.

On to `CC(=O)Nc1ccc2c(c1)Cc1ccccc1-2`, for which the Potency result was “inactive”.

Take `BrCBr`: the Potency result is “inactive”.

As to `O=C(O)COc1nc(Cl)c(Cl)cc1Cl`, the Potency result is “inactive”.

Regarding `CN(C)C(=S)[S-].CN(C)C(=S)[S-].[Cu+2]`, the Potency was 2.67 µM (active).

With `N#CC(Cl)Cl`, the Potency result is “inactive”.

Regarding `CC(C)CCCCCCCOP(=O)(Oc1ccccc1)Oc1ccccc1`, the Potency result was “inactive”.

Regarding `O=C(CBr)c1ccc(O)cc1`, the Potency result was “inactive”.

Consider `Oc1c(Cl)c(Cl)cc(Cl)c1Cl`, for which the Potency entry is “inactive”.

With `[CH3][Hg][Cl]`, the Potency was 19.5 µM (active).

On to `ClC1=C(Cl)[C@]2(Cl)[C@H]3[C@H]([C@H]4C=C[C@H]3C4)[C@@]1(Cl)C2(Cl)Cl`, for which the Potency entry is “inactive”.

In the case of `CCCCCCCCCBr`, the Potency entry is “inactive”.

As to `Cc1ccc(OP(=O)(Oc2ccccc2)Oc2ccccc2)cc1`, the Potency entry is “inactive”.

Take `S=C=Nc1cccc2ccccc12`: the Potency result is “inactive”.

For `Nc1ccccc1C(=O)OC/C=C/c1ccccc1`, the Potency entry is “inactive”.

For `c1ccc(Nc2ccc3ccccc3c2)cc1`, the Potency entry is “inactive”.

In the case of `Cc1c(Cl)c(=O)oc2cc(OP(=O)(OCCCl)OCCCl)ccc12`, the Potency entry was “inactive”.

Consider `CCOC(=O)OC1=C(c2cc(C)ccc2C)C(=O)NC12CCC(OC)CC2` (stereo unspecified), for which the Potency result is “inactive”.

For the molecule `FC(F)(F)c1cccc(C2=CCN(CCc3ccc4ccccc4c3)CC2)c1`, the Potency entry is “inactive”.

For `Nc1ccc(Sc2ccc(N)cc2)cc1`, the Potency result is “inactive”.

Turning to `c1ccc(OCC2CO2)cc1` (stereo unspecified), the Potency entry is “inactive”.

In the case of `CCC(C)(C)C(=O)OC1=C(c2ccc(Cl)cc2Cl)C(=O)OC12CCCCC2`, the Potency result was “inactive”.

In the case of `CN(C)C1CSSSC1`, the Potency entry is “inactive”.

Consider `COP(=S)(OC)Oc1cc(Cl)c(Br)cc1Cl`, for which the Potency entry was “inactive”.

On to `O=C(CCCN1CCC2(CC1)C(=O)NCN2c1ccccc1)c1ccc(F)cc1`, for which the Potency entry is “inactive”.

Regarding `Fc1cccc(Cl)c1CCl`, the Potency result was “inactive”.

For `COP(=O)(OC)SCn1c(=O)oc2cc(Cl)cnc21`, the Potency was 49 µM (active).

A further test is described as follows: qHTS assay for identifying genotoxic compounds that show differential cytotoxicity against isogenic chicken DT40 cell lines with known DNA damage response pathways - wild type cell line (AID 743012). Also: nearly all actives have a fitted effect of over 60% in size. To be noted: DT40 wild type chicken cells viability, CellTiter-Glo, 40 h; series mostly up to 68.4 µM. The method, boiled down: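 Wild type DT40, 300 cells/well, ~0.5 h settle at 37 C/5% CO2; compounds in DMSO added by pintool; 40 h at 37 C/5% CO2; CellTiter-Glo, 30 min RT; luminescence.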
Background: Quantitative high-throughput screening tests each substance at several concentrations.
`CCOc1cc(C(C)(C)C)ccc1C1COC(c2c(F)cccc2F)=N1` (stereo unspecified): the Potency was 26.3 µM (active).

As for `Nc1ccc(Cc2ccc(N)c(Cl)c2)cc1Cl`, the Potency is 74.4 µM (active).

Regarding `C[C@]12CC[C@@H]3c4ccc(OC(=O)N(CCCl)CCCl)cc4CC[C@H]3[C@@H]1CC[C@@H]2O`, the Potency result was “inactive”.

For the molecule `Oc1cc(Cl)c(Cl)c(Cl)c1`, the Potency entry was “inactive”.

As to `CN(C)C(=S)[S-].CN(C)C(=S)[S-].[Cu+2]`, the Potency was 14.9 µM (active).

On to `Oc1c(Cl)c(Cl)cc(Cl)c1Cl`, for which the Potency is 66.7 µM (active).

For `Clc1ccc(C(c2ccccc2Cl)C(Cl)(Cl)Cl)cc1` (stereo unspecified), the Potency is 45.1 µM (active).

Take `[Cd+2].[Cl-].[Cl-]`: the Potency is 19.5 µM (active) and 24.3 µM (active).

As to `CC(C)N1C(=O)N(c2ccccc2)CSC1=NC(C)(C)C`, the Potency was 21.7 µM (active).

For the molecule `O=C(CCCN1CCC2(CC1)C(=O)NCN2c1ccccc1)c1ccc(F)cc1`, the Potency is 29.8 µM (active).

Turning to `C1CCC2CCCCC2C1` (stereo unspecified), the Potency result is “inactive”.

Take `O=c1oc2ccccc2c(O)c1Cc1c(O)c2ccccc2oc1=O`: the Potency result is “inactive”.

The nature of a further test: qHTS assay for identifying genotoxic compounds that show differential cytotoxicity against isogenic chicken DT40 cell lines with known DNA damage response pathways - Rev3 mutant cell line (AID 743014). Also: nearly all actives have a fitted effect of over 55% in size. The settings on record: chicken DT40 Rev3-/- viability, CellTiter-Glo, 40 h; series mostly up to 68.4 µM.
Take `Cc1cc(C(F)(C(F)(F)F)C(F)(F)F)ccc1NC(=O)c1cccc(I)c1C(=O)NC(C)(C)CS(C)(=O)=O`: the Potency is 43.5 µM (active).

In the case of `CCOc1cc(C(C)(C)C)ccc1C1COC(c2c(F)cccc2F)=N1` (stereo unspecified), the Potency is 23.4 µM (active).

With `Oc1cc(Cl)c(Cl)c(Cl)c1`, the Potency entry was “inactive”.

On to `O=C(O)COc1nc(Cl)c(Cl)cc1Cl`, for which the Potency was 57.4 µM (active).

`N#CC(Cl)Cl`: the Potency was 59.5 µM (active).

Regarding `O=C(CBr)c1ccc(O)cc1`, the Potency was 68.6 µM (active).

Take `CCCCCCCCCBr`: the Potency entry is “inactive”.

Turning to `S=C=Nc1cccc2ccccc12`, the Potency was 60.5 µM (active).

As to `c1ccc(Nc2ccc3ccccc3c2)cc1`, the Potency is 54.2 µM (active).

For the molecule `Clc1ccc(C(c2ccccc2Cl)C(Cl)(Cl)Cl)cc1` (stereo unspecified), the Potency was 45.1 µM (active).

Regarding `[Cd+2].[Cl-].[Cl-]`, the Potency was 13.8 µM (active) and 27.3 µM (active).

`CCOC(=O)OC1=C(c2cc(C)ccc2C)C(=O)NC12CCC(OC)CC2` (stereo unspecified): the Potency is 30.6 µM (active).

Turning to `CC(C)N1C(=O)N(c2ccccc2)CSC1=NC(C)(C)C`, the Potency is 19.3 µM (active).

For the molecule `COP(=S)(OC)Oc1cc(Cl)c(Br)cc1Cl`, the Potency was 61.1 µM (active).

For `C1CCC2CCCCC2C1` (stereo unspecified), the Potency result is “inactive”.

Regarding `O=c1oc2ccccc2c(O)c1Cc1c(O)c2ccccc2oc1=O`, the Potency result is “inactive”.

As to `Fc1cccc(Cl)c1CCl`, the Potency result was “inactive”.

A short description of a further test: qHTS assay for identifying genotoxic compounds that show differential cytotoxicity against isogenic chicken DT40 cell lines with known DNA damage response pathways - Rad54/Ku70 mutant cell line (AID 743015). Also: nearly all actives have a fitted effect of over 60% in size. The settings on record: DT40 Rad54/Ku70 mutant viability, CellTiter-Glo, 40 h; series mostly up to 66.8 µM.
Consider `Cc1cc(C(F)(C(F)(F)F)C(F)(F)F)ccc1NC(=O)c1cccc(I)c1C(=O)NC(C)(C)CS(C)(=O)=O`, for which the Potency was 30.8 µM (active).

On to `CCOc1cc(C(C)(C)C)ccc1C1COC(c2c(F)cccc2F)=N1` (stereo unspecified), for which the Potency is 11.7 µM (active).

`Oc1cc(Cl)c(Cl)c(Cl)c1`: the Potency result is “inactive”.

Take `CC(=O)Nc1ccc2c(c1)Cc1ccccc1-2`: the Potency was 62.1 µM (active).

As for `[CH3][Hg][Cl]`, the Potency was 48.4 µM (active).

In the case of `ClC1=C(Cl)[C@]2(Cl)[C@H]3[C@H]([C@H]4C=C[C@H]3C4)[C@@]1(Cl)C2(Cl)Cl`, the Potency was 61.1 µM (active).

For the molecule `CCCCCCCCCBr`, the Potency entry is “inactive”.

With `c1ccc(Nc2ccc3ccccc3c2)cc1`, the Potency is 60.8 µM (active).

`Clc1ccc(C(c2ccccc2Cl)C(Cl)(Cl)Cl)cc1` (stereo unspecified): the Potency is 28.4 µM (active).

Regarding `[Cd+2].[Cl-].[Cl-]`, the Potency is 13.8 µM (active) and 24.3 µM (active).

`Nc1ccc(Sc2ccc(N)cc2)cc1`: the Potency was 62.9 µM (active).

Consider `CC(C)N1C(=O)N(c2ccccc2)CSC1=NC(C)(C)C`, for which the Potency is 24.3 µM (active).

For `CN(C)C1CSSSC1`, the Potency is 21.7 µM (active).

Consider `C1CCC2CCCCC2C1` (stereo unspecified), for which the Potency entry was “inactive”.

For the molecule `O=c1oc2ccccc2c(O)c1Cc1c(O)c2ccccc2oc1=O`, the Potency entry is “inactive”.

In the case of `Fc1cccc(Cl)c1CCl`, the Potency entry is “inactive”.

Values taken from PubChem BioAssay (Tox21).
